The entries come from a sample that favours hits as a whole.
HIV RNase H inh-1: inhibitors of HIV-1 reverse transcriptase RNase H | inhibition, % at 10 µM | RT-RNase H RNA/DNA duplex cleavage, fluorescence | 65,000 tested, 1.9% active; in the data active = inhibition above about 50%
RmlC RmlD mix: mixture blocks RmlC and RmlD coupled enzyme activity | RmlC/RmlD coupled enzyme inhibition, 384-well mixture HTS | inhibition, % at 5.5 µM | 110,000 tested, 0.39% active; in the data active = inhibition above about 30%, passing the limit was not always enough; inconclusive = no clear call, values can overlap the other calls
HIV RNase H inh-2: confirmation of HIV-1 reverse transcriptase RNase H inhibitors | shares compounds with HIV RNase H inh-1 | Recombinant RT RNase H, fluorescent RNA/DNA duplex cleavage | inhibition, % at 10 µM | 1,000 tested, 39% active | AID 651; in the data active = inhibition above about 48%; inconclusive = no clear call, values can overlap the other calls
Active calls of the source: *; ? = inconclusive; . = not tested or not shown.

SMILES	HIV RNase H inh-1	RmlC RmlD mix	HIV RNase H inh-2
CCc1ccc(N/C(SC)=C(/C#N)C(N)=O)cc1	-18.1	-3.0	.
COc1ccccc1N1CCN(C(c2cc3cc(C)ccc3[nH]c2=O)c2nnnn2C2CCCC2)CC1 (stereo unspecified)	53.8*	2.3	26.0
COc1cccc(C2CC(=O)N3CN(c4ccccc4F)CSC3=C2C#N)c1 (stereo unspecified)	75.9*	-10.7	12.4
N#Cc1c(NC(=O)CSc2ncnc3sccc23)oc(-c2ccco2)c1-c1ccco1	73.7*	2.2	18.9
CCCN(CCC)S(=O)(=O)c1ccc(C(=O)Nc2nnc(-c3cc(OC)cc(OC)c3)o2)cc1	53.4*	.	-10.7
NC(=O)c1cc(Cc2ccccc2)sc1NC(=O)c1ccco1	88.9*	-2.8	31.1
CC1(C)Cc2c(cnn2-c2ccccc2)C(=O)/C1=N\NC(=O)c1ccccc1O	.	10.2	.
CCSc1nnc(NC(=O)C2CCCN(S(=O)(=O)c3cnc[nH]3)C2)s1 (stereo unspecified)	-5.0	2.8	.
COc1ccc(OC)c(-n2cnnn2)c1	-9.8	6.9	.
Cc1ccc(-c2nc3cnccn3c2Nc2ccccc2)o1	88.1*	-62.8	25.4
COc1ccc(-n2ncc3c(N4CCN(c5cc(C)ccc5C)CC4)ncnc32)cc1	54.0*	-265.1	8.3
Cc1cc(NC(=O)CCCC(=O)NCc2cccs2)no1	-7.5	6.9	.
Cc1ccc(-c2nc(CS(=O)CC(=O)NCCC(C)C)c(C)o2)cc1 (stereo unspecified)	16.9	10.5	.
Cc1ccc(C2NC(=O)c3c(sc4c3CCN(C)C4)N2)o1 (stereo unspecified)	-0.2	-6.3	.
CCOC(=O)N(c1ccccc1)P1(=S)OCC(C)O1 (stereo unspecified)	-1.1	-6.4	.
CCOc1ccc(C(=O)OCC(=O)Nc2cc(C)on2)cc1OCC	.	-117.0	.
COc1ccc(-c2nc(C#N)c(NCCCN3CCOCC3)o2)cc1	-3.8	.	.
COc1cc2c(cc1OC)C(=NCCC(=O)O)NC(C)(C)C2	-32.6	.	.
O=C(Nc1nnc(Cc2ccccc2)s1)c1ccco1	.	3.0	.
O=C1CC(N2CCN(C/C=C/c3ccccc3)CC2)C(=O)N1Cc1cccs1 (stereo unspecified)	4.8	-8.3	.
CC(C)Sc1nc2sc3c(c2c2nnc(SCC(=O)NCc4ccco4)n12)CCCC3	86.5*	-8.5	66.9*
COc1ccc(OC)c(NC(=O)c2cc(-c3cc(Cl)ccc3O)n[nH]2)c1	24.4	3.8	.
Cc1ccnc2c(N3C(=O)C4C5c6ccccc6C(c6ccccc65)C4C3=O)cccc12 (stereo unspecified)	.	-26.6	.
CCc1nnc(NC(=O)Cn2c(=O)oc3ccccc32)s1	.	8.1	.
COc1ccc(Oc2c(C)oc3c(CN4CCOCC4)c(O)ccc3c2=O)cc1	.	9.6	.
SMILES	HIV RNase H inh-1	RmlC RmlD mix	HIV RNase H inh-2
CCOc1ccc(-n2nc(C(=O)N3CCOCC3)c3ccccc3c2=O)cc1	-10.3	.	.
O=c1c2sc3nc(N4CCOCC4)c4c(c3c2ncn1Cc1ccco1)CCCC4	6.5	.	.
O=C(CCN1C(=O)c2ccccc2C1=O)Nc1ccc(-c2nc3ccccc3o2)cc1	88.4*	.	67.8*
CCCCc1ccc(CC(=O)O)cc1	55.0*	-200.3	6.0
Cc1ccc(NC(=O)COC(=O)c2ccn(C)n2)cc1	-4.1	-0.2	.
CCOc1ccc2oc(-c3ccccc3)c(C(=O)O)c2c1	-7.5	26.0	.
CC(=O)Oc1ccc(N2C(=O)C3C(C2=O)C2(C)C=CC3(C)O2)cc1 (stereo unspecified)	55.7*	-9.5	43.1
CC1(OC(=O)c2ccc(Cl)nc2)C(=O)C=C2C=C(c3ccc(C#N)cc3)OC=C2C1=O (stereo unspecified)	.	-10.8	.
O=c1cc(-c2ccccc2Cl)oc2c(NS(=O)(=O)c3cccs3)ccc(O)c12	.	3.0	.
Cn1c(Cn2c(=O)sc3ccccc32)nnc1SCC(=O)NCCc1ccccc1	-7.2	8.6	.
Fc1ccc(Oc2nccc(-c3ccc(Cl)cc3)n2)cc1	.	-0.8	.
COc1ccc(-n2nc(C(=O)NCc3ccco3)c3c4ccccc4n(C)c3c2=O)cc1Cl	71.2*	14.2	8.5
Cc1ccc(-n2c(N)c(C(N)=O)sc2=S)cc1	94.5*	-0.5	64.4*
COCCn1c(=N)c(C(=O)NCCc2ccc(OC)cc2)cc2c(=O)n3cccc(C)c3nc21	-24.4	9.0	.
CCCNC(=O)c1c(CSc2ccc(Cl)cc2)noc1C(=O)NCc1ccccc1	.	-2.3	.
Nn1cnn(Cc2ccccc2)c1=S	73.4*	-3.7	?
CCOc1ccccc1NC(=O)N1CCC(NC(=O)c2cccc(C)c2)CC1	76.9*	-8.1	12.7
CSCC(=O)NS(=O)(=O)c1ccc(C)cc1	.	-12.0	.
C=CCSc1nc2c(c(=O)[nH]c(=O)n2C)n1CC	69.2*	3.3	75.2*
CN1CCN(Cc2c(O)ccc3occ(C(=O)c4ccccc4)c23)CC1	-2.2	10.6	.
COc1ccc(-c2nn3c(COc4ccccc4)nnc3s2)cc1OC	68.0*	-4.7	10.6
C=CCn1c(=N)c(C(=O)NCCCOC)cc2c(=O)n3cc(C)ccc3nc21	-1.9	.	.
Cc1ccc2c(c1)c(CC(=O)Nc1ccc(F)cc1)c(C(=O)O)n2C	.	-7.0	.
COC(=O)c1sc2nc(-c3ccco3)ccc2c1N	79.2*	-19.8	33.8
CCn1ncc(C2=NOC(C(=O)Nc3cccc(C(C)=O)c3)C2)c1C (stereo unspecified)	-10.1	-117.0	.
SMILES	HIV RNase H inh-1	RmlC RmlD mix	HIV RNase H inh-2
CCOC(=O)C1=C(C)NC(SCC(=O)OC)=C(C#N)C1c1ccc(C(=O)OC)cc1 (stereo unspecified)	80.4*	102.5	36.8
Cn1cnnc1SCC(=O)N1CCC(Cc2ccccc2)CC1	-4.6	8.4	.
CC(C)COCC1CC2(CC(C)(c3csc(N)n3)OC2=O)C(=O)O1 (stereo unspecified)	1.5	.	.
C=CCn1c(=O)[nH]c2cc(C(=O)N3CCN(c4cc(C)ccc4C)CC3)ccc2c1=O	79.6*	.	31.5
CCOc1ccccc1N1CCN(Cc2cccc(OC)c2OC)CC1	3.2	10.3	.
O=C(CCCn1c(=O)[nH]c2ccccc2c1=O)N1CCN(c2ccccn2)CC1	-10.5	.	.
CCCc1cc(=O)[nH]c(SCc2cc(Cl)ccc2OC(F)F)n1	.	-9.7	.
C=CCOC(=O)C1=C(C)NC(SCC)=C(C#N)C1c1ccc(Cl)cc1 (stereo unspecified)	.	4.7	.
CCSc1nc2sc3c(c2c2nnc(SCC(=O)NCc4ccco4)n12)CCCC3	-0.9	.	.
O=C(NCc1ccco1)c1csc2c1CCCCC2	-7.0	-9.6	.
CCOc1c2ccc(C(=O)NCc3ccc(C)cc3)cc2nn1CCOC	.	19.8	.
COC(=O)C(O)(NC(=O)NC(C)=O)C(F)(F)F (stereo unspecified)	-2.8	8.6	.
CCCCCn1c(N)c(C#N)c2nc3ccccc3nc21	-6.2	-11.4	.
Cc1nc2ccccc2c(=O)n1NC(=O)COc1ccccc1	-4.5	-5.2	.
Cc1cc(C)c(S(=O)(=O)N2CCC(C(=O)NCc3ccco3)CC2)c(C)c1	.	0.1	.
c1ccc(-c2csc(-n3cnnn3)n2)cc1	-19.6	2.6	.
